The source of these data is the supplement of paper PMC8728848.

Common to all, as to test: glycan array binding signal (z-score within array); higher = stronger binding
Settings in all cases: glycan notation: IUPAC condensed, linker removed

The subject of assay [1] is Neu5Ac(a2-8)Neu5Ac(a2-3)Gal(b1-4)GlcNAc. In a few lines:
(§1)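 Glycan array data came from 3228 arrays in the Consortium for Functional Glycomics database, and only arrays with an available protein sequence were kept. Glycan names were put into IUPAC-condensed notation, and columns mapping to the same glycan were averaged. The binding signal is a within-array Z-score, averaged across arrays of one protein sequence run at different concentrations or buffers and across linkers. A negative Z-score can be read as non-binding.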

Assay [2] has as its system Neu5Ac(a2-8)Neu5Ac(a2-3)Gal(b1-3)GalNAc(b1-4)[Neu5Ac(a2-3)]Gal(b1-4)Glc. In a few lines: as §1
For assay [3], the system named is Neu5Ac(a2-6)Gal(b1-4)GlcNAc(b1-6)[Gal(b1-3)GlcNAc(b1-3)]Gal(b1-4)Glc. The procedure, abridged:
as §1

The subject of assay [4] is Neu5Ac(a2-6)GalNAc(b1-4)GlcNAc. In a few lines: as §1
For assay [5], the system named is Neu5Ac(a2-6)Gal(b1-4)GlcNAc. The procedure, abridged: as §1
Assay [6] relates to Neu5Ac(a2-6)GlcNAc(b1-4)GlcNAc. The procedure, abridged: as §1
Assay [7] relates to Neu5Ac(a2-8)Neu5Ac(a2-3)Gal(b1-3)GalNAc(b1-4)[Neu5Ac(a2-8)Neu5Ac(a2-3)]Gal(b1-4)Glc. In a few lines:
as §1

Assay [8] has as its system Neu5Ac(a2-6)Gal(b1-4)GlcNAc6S. In a few lines: as §1
Assay [9] concerns Neu5Ac(a2-6)Gal. The procedure, abridged: as §1
The test system of assay [10] is Neu5Ac(a2-6)Gal(b1-4)GlcNAc(b1-3)[Neu5Ac(a2-6)Gal(b1-4)GlcNAc(b1-6)]GalNAc. The procedure, abridged: as §1

The full list was thinned out, with the strongest signals kept by preference.

Consider AgI/IIC123-GFP (Streptococcus mutans), for which the “glycan array binding signal (z-score)” value in [1] is -0.506.
Regarding MIC3-MAR5 (Eimeria tenella), B6VCV4, the “glycan array binding signal (z-score)” value in assay [2] was found to be 3.86.
For MIC3-MAR1b (Eimeria tenella), B6VCV4, the “glycan array binding signal (z-score)” value in assay [3] came out at 1.38.
LcI (Legionella pneumophila): in assay [4], the “glycan array binding signal (z-score)” value was -0.669.
Take Epa22: the “glycan array binding signal (z-score)” value in [3] was 0.104; in assay [5] it was -0.607; in assay [4], -0.394; in assay [6] it was -0.046.
Consider “SpGH101 (Streptococcus pneumoniae), Q8DR60”, for which the “glycan array binding signal (z-score)” value in [5] was -0.172.
For the substance BambL (Burhholderia ambifaria), Q0B4G1, in assay [7], the “glycan array binding signal (z-score)” value was -0.308.
As to Actinohivin (Actinomycete K97), the “glycan array binding signal (z-score)” value is -0.199 in assay [8], -0.197 in [4] and -0.147 in assay [9].
In the case of “AgI/II Vhelical-GFP (Streptococcus mutans)”, the “glycan array binding signal (z-score)” value in assay [10] was -0.298; in assay [8], -0.076; in [9], -0.257; in [2], -0.253.
